# Data: PubChem BioAssay (Tox21)
# Where “and” joins values, the source holds several entries; their conditions need not be identical. Equal entries are not always repeated. Inconclusive results are not listed. Entries that show only a call come without a potency. More than one record can exist for a structure, and the calls need not agree. Calls of active or inactive are those of the source. Unless noted, calls follow the shape of the dose curve; as a rule, active = well fitted curve in the direction sought with a large enough effect in the repeat runs; inconclusive = weak or mixed curves; inactive = no such curve, though single readings can be large; an effect the other way counts as inactive or inconclusive.
# Tests used:
# [1] = target: Retinoic acid receptor RXR-alpha (Homo sapiens) (UniProt P19793); test: qHTS assay to identify small molecule agonists of the RXR signaling pathway (AID 1159527; calls by dose curve; also: nearly all actives have a fitted effect of over 35% in size; also: potency is read from the fitted curve at half-maximal effect)
# Sequence of Retinoic acid receptor RXR-alpha (Homo sapiens) (P19793 whole entry, looked up): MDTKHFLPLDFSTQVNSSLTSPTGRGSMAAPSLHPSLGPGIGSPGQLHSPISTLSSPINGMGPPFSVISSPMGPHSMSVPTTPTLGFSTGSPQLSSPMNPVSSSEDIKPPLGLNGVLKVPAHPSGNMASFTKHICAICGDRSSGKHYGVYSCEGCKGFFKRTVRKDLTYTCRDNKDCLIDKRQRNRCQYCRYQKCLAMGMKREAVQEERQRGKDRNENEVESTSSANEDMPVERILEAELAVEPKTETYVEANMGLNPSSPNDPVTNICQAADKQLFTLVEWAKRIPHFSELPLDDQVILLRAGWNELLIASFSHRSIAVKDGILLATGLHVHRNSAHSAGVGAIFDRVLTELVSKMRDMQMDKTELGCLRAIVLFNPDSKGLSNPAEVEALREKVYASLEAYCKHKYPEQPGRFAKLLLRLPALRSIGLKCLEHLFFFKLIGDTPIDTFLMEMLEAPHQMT
# In short: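 Read-out: beta-lactamase FRET ratio (405 nm excitation, 460 and 530 nm emission) after 2 hr substrate loading at room temperature. Cells were RXR-alpha-UAS-bla HEK 293T treated with compounds for 16 hr in 2% charcoal-stripped FBS medium.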
# [2] = qHTS assay to identify small molecule agonists of the RXR signaling pathway - cell viability counter screen (AID 1159529); also: nearly all actives have a fitted effect of over 50% in size; also: potency is read from the fitted curve at half-maximal effect
# In short: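 HEK 293T RXRa-bla cells, 2% CS-FBS; 5 h settle; cpd 16 h 37 C, 5% CO2; CellTiter-Glo 30 min RT, luminescence. Tetraoctyl ammonium bromide as positive control.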
# [3] = qHTS assay to identify small molecule antagonists of the retinoid acid receptor (RAR) signaling pathway - cell viability counter screen (AID 1159551); also: nearly all actives have a fitted effect of over 35% in size; also: potency is read from the fitted curve at half-maximal effect
# In short: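 Measured by luminescent ATP detection, viability reflects C3RL4 cells treated 6 h at 37 C with test chemicals in the presence of 1 uM (final) retinol.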
# [4] = qHTS assay to identify small molecule antagonists of the estrogen related receptor (ERR) signaling pathway from Tox21 library - cell viability counter screen (AID 1224834); also: nearly all actives have a fitted effect of over 30% in size; also: potency is read from the fitted curve at half-maximal effect
# In short: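 Seeded ERR cells were rested 6 h at 37 C/5% CO2 before compounds, positive and negative controls or DMSO were added. Incubation continued for 17.5 h, and viability was then quantified by CellTiter-Fluor fluorescence.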
# [5] = target: Luciferin 4-monooxygenase (Photinus pyralis) (UniProt P08659); test: qHTS assay to identify small molecule inhibitors of firefly luciferase (AID 1224835); also: nearly all actives have a fitted effect of over 25% in size; also: potency is read from the fitted curve at half-maximal effect
# Sequence of Luciferin 4-monooxygenase (Photinus pyralis) (P08659 whole entry, looked up): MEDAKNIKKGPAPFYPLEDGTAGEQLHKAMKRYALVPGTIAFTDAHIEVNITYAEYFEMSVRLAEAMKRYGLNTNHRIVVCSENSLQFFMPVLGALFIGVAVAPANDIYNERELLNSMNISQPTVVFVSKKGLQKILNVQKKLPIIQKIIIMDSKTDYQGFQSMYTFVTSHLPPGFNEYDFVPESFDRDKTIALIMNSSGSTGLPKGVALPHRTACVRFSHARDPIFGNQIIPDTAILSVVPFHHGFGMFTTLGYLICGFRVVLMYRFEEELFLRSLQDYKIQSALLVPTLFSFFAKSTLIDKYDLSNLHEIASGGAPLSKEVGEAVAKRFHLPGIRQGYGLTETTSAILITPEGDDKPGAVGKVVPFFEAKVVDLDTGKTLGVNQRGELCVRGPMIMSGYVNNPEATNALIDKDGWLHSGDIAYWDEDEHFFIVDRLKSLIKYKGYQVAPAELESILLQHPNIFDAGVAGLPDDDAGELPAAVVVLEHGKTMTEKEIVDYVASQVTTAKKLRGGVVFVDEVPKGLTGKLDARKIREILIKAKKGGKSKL
# In short: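 Biochemical qHTS: compounds run as interplate titrations against purified firefly enzyme, with D-luciferin and ATP each at its KM concentration. Light output recorded by CCD imaging.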
# [6] = qHTS assay to identify small molecule agonists of the constitutive androstane receptor (CAR) signaling pathway - cell viability counter screen (AID 1224836); also: nearly all actives have a fitted effect of over 45% in size; also: potency is read from the fitted curve at half-maximal effect
# In short: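 HepG2-CYP2B6-hCAR, 2500 cells/well, 4 h pre-incubation; cpd 15 conc + PK11195 0.75 uM final; 23 h, 37 C/5% CO2; CellTiter-Fluor, fluorescence.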
# [7] = qHTS assay to identify small molecule antagonists of the constitutive androstane receptor (CAR) signaling pathway - cell viability counter screen (AID 1224837); also: nearly all actives have a fitted effect of over 45% in size; also: potency is read from the fitted curve at half-maximal effect
# In short: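 To flag cytotoxic false antagonists, HepG2 hCAR/CYP2B6-2.2kb cells were treated 23 hr with 15-concentration compound series and 50 nM CITCO at 37 C/5% CO2; CellTiter-Fluor fluorescence was the measured end point.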
# [8] = target: Nuclear receptor subfamily 1 group I member 3 (Homo sapiens) (UniProt Q14994); test: qHTS assay to identify small molecule antagonists of the constitutive androstane receptor (CAR) signaling pathway (AID 1224838);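 also: HepG2 cells stably expressing hCAR with CYP2B6 luciferase reporter stimulated by CITCO; nearly all actives have a fitted effect of over 40% in size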; also: potency is read from the fitted curve at half-maximal effect
# Sequence of Nuclear receptor subfamily 1 group I member 3 (Homo sapiens) (Q14994 whole entry, looked up): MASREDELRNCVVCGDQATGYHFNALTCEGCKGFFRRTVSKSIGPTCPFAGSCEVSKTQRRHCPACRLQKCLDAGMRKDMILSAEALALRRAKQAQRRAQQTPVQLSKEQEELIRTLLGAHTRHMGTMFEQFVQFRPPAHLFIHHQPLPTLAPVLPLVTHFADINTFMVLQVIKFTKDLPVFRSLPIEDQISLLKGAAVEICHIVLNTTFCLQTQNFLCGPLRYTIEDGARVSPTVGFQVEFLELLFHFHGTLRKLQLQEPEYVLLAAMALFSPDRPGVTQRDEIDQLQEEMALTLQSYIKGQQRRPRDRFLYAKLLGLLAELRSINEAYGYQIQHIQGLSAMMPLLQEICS
# In short: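 Human hepatoma HepG2 cells expressing hCAR and a CYP2B6 promoter (2.2 kb) luciferase construct; compound titration (15 points) with 50 nM CITCO final, 24 h at 37 C/5% CO2; luminescence via ONE-Glo after 30 min at room temperature.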
# [9] = qHTS assay to identify small molecule antagonists of the estrogen related receptor signaling pathway with the pleiotropic PPARgamma coactivator (PGC) from Tox21 10K library - cell viability counter screen (AID 1224840; active = well fitted cell-killing curve with a large enough effect in the repeat runs, not every such curve was filed as active; also: nearly all actives have a fitted effect of over 40% in size; also: potency is read from the fitted curve at half-maximal effect)
# In short: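 Seeded PGC/ERR cells (2,000/well, 6 h, 37 C/5% CO2) get compound by pin tool; 17.5 h incubation at 37 C; CellTiter-Fluor added, 30 min, fluorescence measured.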
# [10] = qHTS assay to identify small molecule agonists of the estrogen related receptor signaling pathway with the pleiotropic PPARgamma coactivator (PGC) from Tox21 10K library (AID 1224842); also: nearly all actives have a fitted effect of over 15% in size
# In short: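 PGC/ERR reporter cell line, 2,000 cells per well, incubated 6 h at 37 C before 23 nL compound in DMSO was added. After 18 h at 37 C, One-Glo luminescence read following 30 min at room temperature.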
# [11] = target: Thyrotropin receptor (Homo sapiens) (UniProt P16473); test: qHTS assay to identify small molecule agonists of the thyroid stimulating hormone receptor (TSHR) signaling pathway (AID 1224843; calls by dose curve; also: nearly all actives have a fitted effect of over 45% in size)
# Sequence of Thyrotropin receptor (Homo sapiens) (P16473 whole entry, looked up): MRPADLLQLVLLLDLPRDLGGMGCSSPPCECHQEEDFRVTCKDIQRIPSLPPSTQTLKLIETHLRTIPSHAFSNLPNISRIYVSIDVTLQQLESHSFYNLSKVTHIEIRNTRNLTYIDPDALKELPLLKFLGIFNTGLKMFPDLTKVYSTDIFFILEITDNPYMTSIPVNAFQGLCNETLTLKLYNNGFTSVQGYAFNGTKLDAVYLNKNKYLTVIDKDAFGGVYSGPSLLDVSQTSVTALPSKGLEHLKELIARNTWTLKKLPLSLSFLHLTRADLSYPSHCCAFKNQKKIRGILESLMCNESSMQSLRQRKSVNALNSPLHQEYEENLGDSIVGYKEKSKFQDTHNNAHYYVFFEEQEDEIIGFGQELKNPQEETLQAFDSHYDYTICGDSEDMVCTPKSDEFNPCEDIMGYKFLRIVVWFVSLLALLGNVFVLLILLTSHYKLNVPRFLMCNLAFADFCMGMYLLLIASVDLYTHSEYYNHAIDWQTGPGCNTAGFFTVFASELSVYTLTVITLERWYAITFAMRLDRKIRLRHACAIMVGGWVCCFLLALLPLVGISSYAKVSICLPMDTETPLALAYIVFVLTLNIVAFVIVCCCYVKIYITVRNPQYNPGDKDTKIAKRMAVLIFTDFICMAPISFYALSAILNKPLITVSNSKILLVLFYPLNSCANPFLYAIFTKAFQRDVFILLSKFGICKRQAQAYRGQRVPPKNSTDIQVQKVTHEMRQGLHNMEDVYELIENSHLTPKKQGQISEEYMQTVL
# In short: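 Agonist-mode screen: TSHR HEK293 cells received test chemicals for half an hour at room temperature, then HTRF cAMP detection reagents for one hour prior to fluorescence measurement. Each chemical ran as a 15-concentration series, triplicated.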
# [12] = qHTS assay to identify small molecule antagonists of the retinoic acid receptor (RAR) signaling pathway (AID 1159552; also: nearly all actives have a fitted effect of over 50% in size; also: potency is read from the fitted curve at half-maximal effect)
# In short: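 Cells of the C3RL4 line were seeded, incubated overnight, then dosed with compounds in DMSO followed immediately by retinol (1 uM final). Six hours later luciferase detection reagent went in; signal was measured after 30 min at RT.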
# [13] = qHTS assay to identify small molecule agonists of the retinoic acid receptor (RAR) signaling pathway (AID 1159553)
# In short: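 6 hr compound exposure (DMSO vehicle) of overnight-plated C3RL4 RARE-luc cells at 37 C; luminescence quantified after 30 min RT with luciferase reagent.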
# [14] = qHTS assay to identify small molecule antagonists of the estrogen related receptor (ERR) signaling pathway - cell viability counter screen (AID 1224818); also: series mostly up to about 46 µM
# In short: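 Compounds dissolved in DMSO were applied to ERR cells seeded at 2,000 per well 6 h earlier. Cell viability followed 17.5 h later via 30-min CellTiter-Fluor fluorescence.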
# [15] = qHTS assay to identify small molecule antagonists of the estrogen related receptor (ERR) signaling pathway (AID 1224819; also: nearly all actives have a fitted effect of over 50% in size; also: potency is read from the fitted curve at half-maximal effect)
# In short: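 Compounds dissolved in DMSO were pin-transferred onto ERR cells that had been plated 6 h earlier, and cells were then incubated 18 h at 37 C; signal was luciferase luminescence via One-Glo.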
# [16] = qHTS assay to identify small molecule agonists of the estrogen related receptor (ERR) signaling pathway (AID 1224820)
# In short: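 An ERR cell line provided by NTP was seeded at 2,000 cells per well and allowed to settle for 6 h before compounds in DMSO were added. After 18 h at 37 C, luciferase activity was measured by One-Glo luminescence.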
# [17] = system: estrogen-related receptor alpha (ERRalpha) with PGC-1alpha coactivator, human; test: qHTS assay to identify small molecule antagonists of the estrogen related receptor signaling pathway with the pleiotropic PPARgamma coactivator (PGC) (AID 1224821; calls by dose curve;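 also: series mostly up to about 46 µM; lower luminescence signal means antagonism of PGC/ERR signalling; nearly all actives have a fitted effect of over 50% in size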)
# In short: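 A PGC/ERR cell line supplied by NTP is seeded, allowed 6 h at 37 C, and treated with test compounds in DMSO for 18 h. Signal is then measured as luciferase luminescence using One-Glo.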
# [18] = qHTS assay to identify small molecule antagonists of the estrogen related receptor signaling pathway with the pleiotropic PPARgamma coactivator (PGC) cell viability counter screen (AID 1224822; also: series mostly up to about 46 µM)
# In short: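 Counter screen for cell viability: PGC/ERR cells, 6 h pre-incubation after plating, 17.5 h compound exposure at 37 C, fluorescence from CellTiter-Fluor after 30 min.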
# [19] = qHTS assay to identify small molecule agonists of the estrogen related receptor signaling pathway with the pleiotropic PPARgamma coactivator (PGC) (AID 1224823)
# In short: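 Compounds dissolved in DMSO are added by pin tool to PGC/ERR cells that have settled for 6 h, and incubation continues 18 h at 37 C. Reporter output is measured as One-Glo luminescence.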
# [20] = target: Nuclear receptor subfamily 1 group I member 3 (Homo sapiens) (UniProt Q14994); test: qHTS assay to identify small molecule agonists of the constitutive androstane receptor (CAR) signaling pathway (AID 1224839);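 also: HepG2 cells stably carrying human CAR and a CYP2B6 luciferase reporter; series mostly up to about 92 µM; nearly all actives have a fitted effect of over 15% in size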
# In short: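 HepG2-CYP2B6-hCAR cells, 2500/well, 4 h pre-incubation; compounds 15 conc.; PK11195 0.75 uM final; 24 h, 37 C/5% CO2; ONE-Glo luciferase read.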
SMILES,Potency [1],Potency [2],Potency [3],Potency [4],Potency [5],Potency [6],Potency [7],Potency [8],Potency [9],Potency [10],Potency [11],Potency [12],Potency [13],outcome [14],Potency [15],outcome [16],outcome [17],Potency [18],outcome [19],Potency [20]
Cc1cccc(C)c1,inactive,inactive,inactive,inactive,inactive,inactive,inactive,inactive,inactive,inactive,inactive,–,–,–,–,–,–,–,–,–
CCOc1ccc(NC(C)=O)cc1,inactive,inactive,inactive,inactive,inactive,inactive,inactive,–,inactive,inactive,inactive,–,–,–,–,–,–,–,–,–
CC12CCC(CC1)C(C)(C)O2,inactive,inactive,inactive,inactive,inactive,inactive,inactive,–,inactive,–,inactive,inactive,–,–,–,–,–,–,–,–
NC(=O)c1cccnc1,inactive,inactive,inactive,inactive,inactive,inactive,inactive,inactive,inactive,–,inactive,–,–,–,–,–,–,–,–,–
CC(O)(P(=O)(O)O)P(=O)(O)O,inactive,inactive,inactive,inactive,inactive,inactive,inactive,–,inactive,–,inactive,–,–,–,–,–,–,–,–,–
COc1ccc(C(Cl)=C(c2ccc(OC)cc2)c2ccc(OC)cc2)cc1,inactive,inactive,inactive,inactive,inactive,inactive,inactive,inactive,inactive,inactive,–,inactive,inactive,–,–,–,–,–,–,–
O=C(O)c1ccccc1,inactive,inactive,inactive,inactive,inactive,inactive,inactive,inactive,inactive,–,inactive,–,–,–,–,–,–,–,–,–
Cc1cc(C)nc(NS(=O)(=O)c2ccc(N)cc2)n1,14 µM (active) and inactive,inactive,inactive,inactive,inactive,inactive,inactive,inactive,inactive,–,inactive,inactive,–,–,–,–,–,–,–,–
O=C(O)CC(O)C(=O)O (configuration not stated),inactive,inactive,inactive,inactive,inactive,inactive,inactive,inactive,inactive,–,inactive,inactive,inactive,–,–,–,–,–,–,–
COc1ccc2c(c1)c(CC(=O)O)c(C)n2C(=O)c1ccc(Cl)cc1,–,inactive,inactive,inactive,inactive,inactive,inactive,inactive,inactive,inactive,inactive,inactive,–,inactive,inactive,inactive,inactive,inactive,inactive,inactive
Nc1c2c(nc3ccccc13)CCCC2,inactive,inactive,inactive,inactive,inactive,inactive,inactive,54.5 µM (active) and 43.3 µM (active) and inactive,inactive,inactive,inactive,inactive,–,inactive,inactive,inactive,inactive,inactive,inactive,inactive
COc1ccc(CN(CCN(C)C)c2ccccn2)cc1,inactive,40.2 µM (active) and inactive,inactive,–,inactive,inactive,inactive,–,inactive,–,–,inactive,–,inactive,–,–,–,inactive,–,–
CC(C)C(=O)Nc1ccc([N+](=O)[O-])c(C(F)(F)F)c1,–,inactive,inactive,–,inactive,inactive,inactive,inactive,inactive,inactive,inactive,inactive,–,inactive,22.8 µM (active),inactive,–,inactive,inactive,–
NS(=O)(=O)c1cc2c(cc1Cl)NCNS2(=O)=O,–,inactive,inactive,inactive,inactive,inactive,inactive,–,inactive,inactive,inactive,–,–,inactive,inactive,inactive,inactive,inactive,inactive,–
CCCCNC(=O)NS(=O)(=O)c1ccc(C)cc1,–,inactive,inactive,inactive,inactive,inactive,inactive,–,inactive,inactive,–,–,–,inactive,inactive,inactive,inactive,inactive,inactive,–
CN(C)C(=S)SC(=S)N(C)C,–,5.02 µM (active) and 3.89 µM (active) and 1.9 µM (active),48.6 µM (active),1.98 µM (active) and 1.54 µM (active) and 1.68 µM (active),25.8 µM (active) and 11.2 µM (active) and 12.3 µM (active),2.22 µM (active) and 1.72 µM (active) and 3.76 µM (active),1.57 µM (active) and 1.72 µM (active) and 2.37 µM (active),1.25 µM (active) and 1.54 µM (active) and 2.37 µM (active),1.25 µM (active) and 1.37 µM (active) and 1.68 µM (active),inactive,inactive,1.77 µM (active) and 1.93 µM (active) and 2.37 µM (active),–,–,–,–,–,–,–,–
